This note sets out measurements from ChEMBL document CHEMBL3433997, “St. Jude Leishmania screening dataset” (2016).

As usually defined, the inhibition is the drop in the measured response relative to a control, in per cent.

Holding throughout (format): functional
Experiment [1] has as its target Solute carrier family 2, facilitated glucose transporter member 1 (Homo sapiens) (UniProt P11166). The experiment is described as follows: ST_JUDE_LEISH: Cytotoxicity at 2uM final concentration against transgenic Leishmania Mexicana promastigotes LmGLUT1 that are glucose transport deficient and complemented with the human glucose transporter GLUT1. Activity is measured by DNA content using SYBR green in vitro.

The target of experiment [2] is Hexose transporter 1 (Plasmodium falciparum) (UniProt O97467). The experiment is described as follows: ST_JUDE_LEISH: Cytotoxicity at 2uM final concentration against transgenic Leishmania Mexicana promastigotes LmPfHT that are glucose transport deficient and complemented with the Plasmodium falciparum hexose transporter. Activity is measured by DNA content using SYBR green in vitro.

Experiment [3] addresses Glucose transporter (Leishmania mexicana) (UniProt O61059). The experiment in a line: ST_JUDE_LEISH: Cytotoxicity at 2uM final concentration against transgenic Leishmania Mexicana promastigotes LmGT2 that are glucose transport deficient and complemented with the L. Mexicana glucose transporter 2. Activity is measured by DNA content using SYBR green in vitro.

The structures appear in SMILES notation.

Sequence of Solute carrier family 2, facilitated glucose transporter member 1 (Homo sapiens) (P11166 whole entry): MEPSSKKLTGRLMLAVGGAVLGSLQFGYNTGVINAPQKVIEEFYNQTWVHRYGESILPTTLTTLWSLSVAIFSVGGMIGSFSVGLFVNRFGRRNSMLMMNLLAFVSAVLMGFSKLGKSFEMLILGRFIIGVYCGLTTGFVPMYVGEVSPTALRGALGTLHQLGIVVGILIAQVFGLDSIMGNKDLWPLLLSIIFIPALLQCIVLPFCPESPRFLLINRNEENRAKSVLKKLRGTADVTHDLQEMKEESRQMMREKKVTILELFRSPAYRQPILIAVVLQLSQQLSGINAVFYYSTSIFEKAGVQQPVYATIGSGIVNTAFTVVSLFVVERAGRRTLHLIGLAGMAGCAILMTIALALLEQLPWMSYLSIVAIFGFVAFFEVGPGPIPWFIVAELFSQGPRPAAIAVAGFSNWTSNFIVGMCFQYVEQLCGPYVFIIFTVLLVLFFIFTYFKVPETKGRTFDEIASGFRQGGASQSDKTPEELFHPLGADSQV

In the case of `CCN(CCCN1CCCCC1)c1nccc(Nc2ccc(Cl)cc2)n1`, the inhibition in experiment [1] stood at 2.03%; in experiment [2], 0.37%; in experiment [3], 1.18%.
Consider `Nc1nccc2ccc(-c3ccc(Oc4ccccc4)cc3)cc12`, for which the results for the inhibition in experiment [1], in experiment [2] and in experiment [3] were 14.9%, 15.8% and 12.2%, respectively.
In the case of `CCn1c(C=Cc2cc(Br)ccc2O)nc2ccccc2c1=O`, the inhibition was -1.02% in experiment [1], 0.39% in experiment [2] and 0.51% in experiment [3].
`O=C(C=Cc1ccc(Br)cc1)N1CCC(CCN2CCC(c3c[nH]c4ccccc34)CC2)CC1`: the inhibition amounted to 4.46% in experiment [1], 8.48% in experiment [2] and 4.25% in experiment [3].
For `CN1CCC(C(=O)Nc2cccc(-c3ccc(-c4nc5cc(C(F)(F)F)ccc5[nH]4)s3)c2)CC1`, the inhibition in experiment [1] amounted to 9.29%; in experiment [2], 10%; in experiment [3] it was 6.1%.
As to `CCOC(=O)CCc1cc(F)c(F)c(OC[C@H](O)CNC(C)(C)C(O)c2ccc3ccccc3c2)c1` (stereo not given in full), the inhibition in experiment [1] was 0.06%; in experiment [2] it was 0.61%; in experiment [3] it was 0.21%.
Take `O=C(Nc1cccc(C(F)(F)F)c1)NC1CCN(c2ccnc3ccccc23)CC1`: the values for the inhibition in experiment [1], in experiment [2] and in experiment [3] were 5.82%, 5.09% and 2.7%, respectively.
In the same order, the values of `CC(C)C[C@H](NC(=O)c1ccc(OCCN2CCOCC2)cc1)C(=O)N[C@H](/C=N/NC(=O)OC(C)(C)C)CCc1ccccc1` are 9.41%, 8.52% and 5.94%.
In the same order, the values of `O=C(/C=C/c1ccc(Cl)c(Cl)c1)NCC1CCN(Cc2ccc(O)cc2)CC1` are 69.6%, 57.8% and 46.2%.
The like results for `CCCCNCc1ccc(-c2nc(CN(CCCN3CCN(C)CC3)C(=O)Nc3cccc(Cl)c3)cs2)cc1` were, in that order, 5.24%, 9.93% and 5.61%.
As to `CCOc1ccccc1CON1C(N)=NC(N)=NC1(C)C`, the results for the inhibition in experiment [1], in experiment [2] and in experiment [3] were 4.48%, 3.69% and 7.54%, respectively.
Turning to `Cn1nc(-c2cccc(CNC3CCc4ccccc43)c2)c2cnc(NC3CCCC3)nc21` (stereo not given), the inhibition was 2.84% in experiment [1], 5.46% in experiment [2] and 3.3% in experiment [3].
The like results for `O=C(NCC1CN(Cc2ccc(N3CCCC3)o2)CCCO1)c1ccc2c(c1)OCO2` (stereo not given) were, in that order, -0.31%, 0.65% and 2.95%.
The like results for `c1cc(CNc2ncc(-c3ccsc3)c(-c3nccs3)n2)ccn1` were, in that order, 7.08%, 9.37% and 6.45%.
Take `CCCc1cnc2nc(N)nc(N)c2c1C`: the inhibition is -2.96% in experiment [1], -0.62% in experiment [2] and 0.34% in experiment [3].
For the compound `Cc1nc(C(=O)N2CCCC[C@H]2CNC(=O)c2ccc(-c3ccc(N4CCCC4=O)cc3C)cc2)c(-c2ccc(F)cc2)s1`, the inhibition in experiment [1] is -1.91%; in experiment [2] it was -0.31%; in experiment [3], 4.58%.
Turning to `CN(C)CCNC(=O)c1ccc(-c2cnc3ccc(NCc4ccc(Cl)c(Cl)c4)nn23)cc1`, the figures for the inhibition in experiment [1], in experiment [2] and in experiment [3] were -1.43%, -1.29% and 11.1%, respectively.
Take `CCN(CCCN1CCCCC1)c1cc(C)nc(Nc2cc(Br)ccc2C)n1`: the inhibition in experiment [1] was -1.93%; in experiment [2] it was -0.61%; in experiment [3], -0.36%.
The like results for `O=C(/C=C/c1ccc(Cl)c(Cl)c1)NCCCCCN1CCC(NS(=O)(=O)c2cc(Cl)cc(Cl)c2)CC1` were, in that order, 3.59%, 3.03% and 3.19%.
Turning to `CCN(CC)CCN(Cc1ccc(-c2ccc(C(F)(F)F)cc2)cc1)C(=O)Cn1c(CCc2ccc(F)c(F)c2F)nc(=O)c2ccccc21`, the inhibition in experiment [1] worked out at 8.82%; in experiment [2], 7.31%; in experiment [3], 10.2%.
The like results for `COc1ccc2nccc(N3CCC(NCCNCc4ccc5c(n4)NC(=O)CO5)C3)c2n1` (stereo not given) were, in that order, 1.29%, 1.28% and 1.15%.
Consider `Cc1ccc(NC(=O)c2ccc(CN3CCCN(CC4CCCCC4)CC3)cc2)cc1F`, for which the inhibition in experiment [1] worked out at 8.8%; in experiment [2] it was 6.75%; in experiment [3], 11.2%.
On to `O=C(NCCN1CCC(c2ccncc2)CC1)c1cccc(Nc2nccc(Nc3ccc(Oc4ccccc4)cc3)n2)c1`, for which the inhibition in experiment [1] was -0.12%; in experiment [2] it was -0.29%; in experiment [3] it was -0.06%.
The like results for `COc1ccc(CNCc2ccc(-c3ccc(-c4nc5cc(C(F)(F)F)ccc5[nH]4)cc3)cc2)cc1` were, in that order, 3.97%, 1.19% and 3.06%.
On to `N#Cc1ccccc1S(=O)(=O)N1CCCC(CNC(=O)[C@H](CC2CCCCC2)NC(=O)c2cc3ccccc3s2)C1` (stereo not given in full), for which the inhibition in experiment [1] is 1.08%; in experiment [2], 2.15%; in experiment [3] it was 0.55%.
The like results for `CCc1cc2c(=O)c(-c3nc(C)cs3)c([C@H](N)Cc3ccc(O)cc3)oc2cc1O` were, in that order, 2.9%, 2.34% and 7.8%.
The like results for `Cc1nnc2c(NC(=O)NC(C)C)cc3cc(-c4ccc(CN5CCCCC5)cc4)ccc3n12` were, in that order, 56%, 10.5% and 11%.
The like results for `COc1ccc2ncc(F)c(CCN3CC(O)C(CNCc4ccc5c(n4)NC(=O)CS5)C3)c2c1` (stereo not given) were, in that order, 1.08%, 1.93% and 2.84%.
Consider `Cc1onc(-c2ccccc2)c1-c1nc(NCCC(c2ccccc2)c2ccccc2)no1`, for which the inhibition in experiment [1] was found to be 9.17%; in experiment [2], 9.89%; in experiment [3], 6.9%.
In the same order, the values of `CC(C)c1ccc(NC(=O)c2cccc(CN3CCCN(Cc4cccc(C#N)c4)CC3)c2)cc1` are 6.55%, 6.93% and 3.39%.
On to `COCCOc1cc(C)c(C2CCN(CCCCNC(=O)c3ccc(NC(=O)c4ccc(Cl)cc4)cc3)CC2)cc1C`, for which the figures for the inhibition in experiment [1], in experiment [2] and in experiment [3] were 8.26%, 7.14% and 8.98%, respectively.
Turning to `COc1ccc2nc(C)cc(Nc3ccc(Oc4ccc5ccccc5c4)c(Cl)c3)c2c1`, the values for the inhibition in experiment [1], in experiment [2] and in experiment [3] were 7.14%, 7.63% and 1.45%, respectively.
On to `Cc1nc(-c2ccc(-c3ccc(C(=O)Nc4ccc(Cl)c(N5CCN(C)CC5)c4)cc3)c(C)c2)no1`, for which the values for the inhibition in experiment [1], in experiment [2] and in experiment [3] were 8.11%, 7.83% and 8.29%, respectively.
The like results for `CS(=O)(=O)c1ccc2c(c1)CCN(CCC1CCC(NC(=O)c3cc4cccc(Br)c4[nH]3)CC1)CC2` (stereo not given) were, in that order, 2.5%, 2.78% and 1.11%.
Consider `Fc1ccc2c(NN=Cc3ccccc3F)ccnc2c1`, for which the inhibition in experiment [1] is 0.28%; in experiment [2] it was -0.28%; in experiment [3], 0.43%.
